Assay results from paper PMC5540273 (PLoS ONE, 2017).

Key:
Conditions in all cases: concentration: 1 μM, replicates: in singlicate; n = 1
PAK4 = test system: PAK4
PAK6 = test system: PAK6
PAK7 = test system: PAK7
PCTK1 = test system: T1, PCTK1
T1 construct: gene CDK16

PCTK2 = test system: T2, PCTK2
T2 construct: gene CDK17

PCTK3 = test system: T3, PCTK3
T3 construct: gene CDK18

PDGFRA = test system: PDGFRA
PDGFRB = test system: PDGFRB
PDPK1 = test system: PDPK1
PFTAIRE2 = test system: PFTAIRE2
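Also: KINOMEscan kinase panel screen.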

Structure (SMILES): N#Cc1ccc(-c2cc(-c3c[nH]nc3-c3ccccn3)ccn2)cc1 [GW693028]
- %Inh (PAK4): 0%
- %Inh (PAK6): 0%
- %Inh (PAK7): 11%
- %Inh (PCTK1): 0%
- %Inh (PCTK2): 0%
- %Inh (PCTK3): 33%
- %Inh (PDGFRA): 0%
- %Inh (PDGFRB): 7%
- %Inh (PDPK1): 0%
- %Inh (PFTAIRE2): 0%

Structure (SMILES): CCc1ccnc(/C=C/c2n[nH]c3cc(Sc4ccccc4C(=O)NC)ccc23)c1
- %Inh (PAK4): 3%
- %Inh (PAK6): 0%
- %Inh (PAK7): 0%
- %Inh (PCTK1): 10%
- %Inh (PCTK2): 0%
- %Inh (PCTK3): 2%
- %Inh (PDGFRA): 99.8%
- %Inh (PDGFRB): 100%
- %Inh (PDPK1): 0%
- %Inh (PFTAIRE2): 0%

Structure (SMILES): COc1cc2c(cc1OCCN1CCN(C)CC1)ncc1c3ccc(C#N)cc3[nH]c21
- %Inh (PAK4): 7%
- %Inh (PAK6): 18%
- %Inh (PAK7): 4%
- %Inh (PCTK1): 0%
- %Inh (PCTK2): 12%
- %Inh (PCTK3): 4%
- %Inh (PDGFRA): 97.7%
- %Inh (PDGFRB): 94.7%
- %Inh (PDPK1): 0%
- %Inh (PFTAIRE2): 58%

Structure (SMILES): CCn1cnc2c(N)ncnc21 [GW345098]
- %Inh (PAK4): 6%
- %Inh (PAK6): 13%
- %Inh (PAK7): 11%
- %Inh (PCTK1): 0%
- %Inh (PCTK2): 0%
- %Inh (PCTK3): 0%
- %Inh (PDGFRA): 0%
- %Inh (PDGFRB): 24%
- %Inh (PDPK1): 11%
- %Inh (PFTAIRE2): 3%

Structure (SMILES): O=C(NCCCN1CCOCC1)c1cccc(Nc2nccc(Nc3ccc(Oc4ccccc4)cc3)n2)c1 [GW663929]
- %Inh (PAK4): 9%
- %Inh (PAK6): 7%
- %Inh (PAK7): 12%
- %Inh (PCTK1): 0%
- %Inh (PCTK2): 22%
- %Inh (PCTK3): 12%
- %Inh (PDGFRA): 46%
- %Inh (PDGFRB): 99.6%
- %Inh (PDPK1): 9%
- %Inh (PFTAIRE2): 18%

Structure (SMILES): Cc1cccc(Cn2ccn3c(=O)cc(N4CCOCC4)nc23)c1 [GSK2297542]
- %Inh (PAK4): 25%
- %Inh (PAK6): 53%
- %Inh (PAK7): 22%
- %Inh (PCTK1): 6%
- %Inh (PCTK2): 16%
- %Inh (PCTK3): 19%
- %Inh (PDGFRA): 0%
- %Inh (PDGFRB): 40%
- %Inh (PDPK1): 11%
- %Inh (PFTAIRE2): 27%

Structure (SMILES): COc1ccc(S(=O)(=O)NC2CCN(c3cc(C)nc(Nc4cccc(C#N)c4)n3)CC2)cc1.O=C(O)C(F)(F)F [GSK1653539]
- %Inh (PAK4): 0%
- %Inh (PAK6): 0%
- %Inh (PAK7): 30%
- %Inh (PCTK1): 0%
- %Inh (PCTK2): 0%
- %Inh (PCTK3): 0%
- %Inh (PDGFRA): 0%
- %Inh (PDGFRB): 12%
- %Inh (PDPK1): 0%
- %Inh (PFTAIRE2): 3%

Structure (SMILES): COc1cc(Nc2nccc(N3CCC(NC(=O)c4cccc(NC(C)=O)c4)C3)n2)cc(OC)c1OC (centres unmarked) [GSK1379754]
- %Inh (PAK4): 0%
- %Inh (PAK6): 0%
- %Inh (PAK7): 0%
- %Inh (PCTK1): 4%
- %Inh (PCTK2): 0%
- %Inh (PCTK3): 20%
- %Inh (PDGFRA): 0%
- %Inh (PDGFRB): 54%
- %Inh (PDPK1): 30%
- %Inh (PFTAIRE2): 18%

Structure (SMILES): Fc1ccc(-c2ncn(CCCN3CCOCC3)c2-c2cccnc2)cc1 [SB-211743]
- %Inh (PAK4): 7%
- %Inh (PAK6): 0%
- %Inh (PAK7): 0%
- %Inh (PCTK1): 0%
- %Inh (PCTK2): 0%
- %Inh (PCTK3): 0%
- %Inh (PDGFRA): 0%
- %Inh (PDGFRB): 0%
- %Inh (PDPK1): 1%
- %Inh (PFTAIRE2): 0%

Structure (SMILES): O=C(c1ccc(-c2cc(-c3c[nH]nc3-c3ccccn3)ccn2)cc1)N1CCOCC1 [GW812171]
- %Inh (PAK4): 6%
- %Inh (PAK6): 0%
- %Inh (PAK7): 0%
- %Inh (PCTK1): 0%
- %Inh (PCTK2): 0%
- %Inh (PCTK3): 0%
- %Inh (PDGFRA): 0%
- %Inh (PDGFRB): 0%
- %Inh (PDPK1): 0%
- %Inh (PFTAIRE2): 0%

Structure (SMILES): COc1ccc(Nc2ncc(C#N)c(Nc3ccccc3C(N)=O)n2)cc1N1CCN(C)CC1.Cl [GSK1558669]
- %Inh (PAK4): 99.2%
- %Inh (PAK6): 93.9%
- %Inh (PAK7): 99.9%
- %Inh (PCTK1): 99.2%
- %Inh (PCTK2): 98.2%
- %Inh (PCTK3): 88%
- %Inh (PDGFRA): 97.9%
- %Inh (PDGFRB): 100%
- %Inh (PDPK1): 37%
- %Inh (PFTAIRE2): 97.6%

Structure (SMILES): CN1c2ccc(CNc3ccc(F)cc3)cc2-c2c(cnn2C)S1(=O)=O
- %Inh (PAK4): 0%
- %Inh (PAK6): 0%
- %Inh (PAK7): 0%
- %Inh (PCTK1): 0%
- %Inh (PCTK2): 0%
- %Inh (PCTK3): 0%
- %Inh (PDGFRA): 0%
- %Inh (PDGFRB): 0%
- %Inh (PDPK1): 12%
- %Inh (PFTAIRE2): 0%

Structure (SMILES): c1ccc(-c2cc(-c3c[nH]nc3-c3ccccn3)ccn2)cc1 [GW576604]
- %Inh (PAK4): 0%
- %Inh (PAK6): 0%
- %Inh (PAK7): 0%
- %Inh (PCTK1): 0%
- %Inh (PCTK2): 0%
- %Inh (PCTK3): 36%
- %Inh (PDGFRA): 0%
- %Inh (PDGFRB): 17%
- %Inh (PDPK1): 0%
- %Inh (PFTAIRE2): 16%

Structure (SMILES): O=c1cc(N2CCOCC2)nc2n(Cc3cccc(Cl)c3Cl)c(C3CC3)nn12 [GSK2358994]
- %Inh (PAK4): 0%
- %Inh (PAK6): 13%
- %Inh (PAK7): 0%
- %Inh (PCTK1): 0%
- %Inh (PCTK2): 0%
- %Inh (PCTK3): 3%
- %Inh (PDGFRA): 0%
- %Inh (PDGFRB): 2%
- %Inh (PDPK1): 14%
- %Inh (PFTAIRE2): 0%

Structure (SMILES): Nc1nc(-c2ccc3c(N)n[nH]c3c2)cc(N2CCCC2)n1 [GSK2227430]
- %Inh (PAK4): 0%
- %Inh (PAK6): 0%
- %Inh (PAK7): 5%
- %Inh (PCTK1): 0%
- %Inh (PCTK2): 0%
- %Inh (PCTK3): 0%
- %Inh (PDGFRA): 0%
- %Inh (PDGFRB): 18%
- %Inh (PDPK1): 67%
- %Inh (PFTAIRE2): 6%

Structure (SMILES): Cc1ccc(NC(=O)c2ccnc(N3CCN(C)CC3)c2)cc1-c1ccc(C(=O)NCC2CC2)cc1 [GW775604]
- %Inh (PAK4): 0%
- %Inh (PAK6): 0%
- %Inh (PAK7): 0%
- %Inh (PCTK1): 0%
- %Inh (PCTK2): 0%
- %Inh (PCTK3): 0%
- %Inh (PDGFRA): 0%
- %Inh (PDGFRB): 93.4%
- %Inh (PDPK1): 0%
- %Inh (PFTAIRE2): 1%

Structure (SMILES): COc1ccc(Nc2nccc(N3CCC(NC(=O)Nc4cccc(C(C)=O)c4)C3)n2)cc1 (centres unmarked) [GSK1379731]
- %Inh (PAK4): 0%
- %Inh (PAK6): 13%
- %Inh (PAK7): 0%
- %Inh (PCTK1): 9%
- %Inh (PCTK2): 0%
- %Inh (PCTK3): 18%
- %Inh (PDGFRA): 0%
- %Inh (PDGFRB): 38%
- %Inh (PDPK1): 7%
- %Inh (PFTAIRE2): 9%
